# Experimental data published in PubChem BioAssay (NCATS).
# Records with an inconclusive call do not appear. Where a call stands in place of a potency, no number is given. The source made the active and inactive calls. Calls follow the shape of the dose curve; as a rule, active = well fitted inhibition curve with a large enough effect; inconclusive = small, poorly fitted or top-dose-only effect; inactive = flat fitted curve, though single readings scatter.
# Target: Voltage-gated inwardly rectifying potassium channel KCNH2 (Homo sapiens) (UniProt Q12809)
# Sequence (Q12809 whole entry, looked up): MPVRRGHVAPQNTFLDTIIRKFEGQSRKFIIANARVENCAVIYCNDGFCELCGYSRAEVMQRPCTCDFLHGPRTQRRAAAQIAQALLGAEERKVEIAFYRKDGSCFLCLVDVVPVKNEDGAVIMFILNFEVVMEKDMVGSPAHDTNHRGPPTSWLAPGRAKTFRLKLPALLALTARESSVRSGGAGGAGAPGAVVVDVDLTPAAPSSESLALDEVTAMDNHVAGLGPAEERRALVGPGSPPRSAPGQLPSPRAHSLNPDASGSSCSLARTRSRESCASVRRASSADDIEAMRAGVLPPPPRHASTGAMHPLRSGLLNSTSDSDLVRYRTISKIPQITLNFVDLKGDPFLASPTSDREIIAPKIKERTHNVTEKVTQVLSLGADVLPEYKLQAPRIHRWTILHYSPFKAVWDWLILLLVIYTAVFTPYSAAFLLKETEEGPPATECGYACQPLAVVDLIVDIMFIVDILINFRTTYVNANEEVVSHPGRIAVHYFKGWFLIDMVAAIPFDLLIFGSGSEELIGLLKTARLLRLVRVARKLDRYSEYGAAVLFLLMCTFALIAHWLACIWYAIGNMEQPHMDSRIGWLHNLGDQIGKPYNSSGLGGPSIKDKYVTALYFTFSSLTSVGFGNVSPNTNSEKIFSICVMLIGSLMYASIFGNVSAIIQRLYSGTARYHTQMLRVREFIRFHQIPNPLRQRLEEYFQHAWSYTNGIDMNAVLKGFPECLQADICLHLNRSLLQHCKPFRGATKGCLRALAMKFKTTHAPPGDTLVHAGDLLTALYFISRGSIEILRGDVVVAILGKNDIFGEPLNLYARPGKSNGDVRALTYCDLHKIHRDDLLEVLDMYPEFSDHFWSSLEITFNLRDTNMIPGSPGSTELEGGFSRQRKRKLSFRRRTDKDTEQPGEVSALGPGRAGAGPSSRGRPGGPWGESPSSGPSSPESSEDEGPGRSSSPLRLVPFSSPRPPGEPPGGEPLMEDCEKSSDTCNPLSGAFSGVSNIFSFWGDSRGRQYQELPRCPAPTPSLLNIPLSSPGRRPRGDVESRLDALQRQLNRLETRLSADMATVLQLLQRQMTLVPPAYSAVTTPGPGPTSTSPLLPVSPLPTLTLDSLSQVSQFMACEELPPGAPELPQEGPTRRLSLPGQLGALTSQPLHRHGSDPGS
# Assay: qHTS Assay for Small Molecule Inhibitors of the Human hERG Channel Activity (AID 588834);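 also: lower thallium flux fluorescence means stronger hERG block; nearly all actives have a fitted effect of over 50% in size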
# Settings: U2OS BacMam hERG, FluxOR thallium flux fluorescence; series mostly up to 92.2 µM
# Text: NIH Chemical Genomics Center [NCGC]
# National Institutes of Environmental Health Sciences [NIEHS]
# National Toxicology Program [NTP]
# We have developed a 1536-well cell-based assay for quantitative high throughput screening (qHTS) to determine in vitro hERG channel blockage as a measure of cardio toxicity with small molecules. This particular assay uses the U2OS cell line which is derived from human osteosarcoma.
# NCGC Assay Protocol Summary:
# HERG assay (FluxORTM thallium flux assay) was initially developed by Invitrogen/Molecular Probes, and then miniaturized into 1536-well plate in a homogeneous format by NCGC. This assay measures the activity of potassium channel using thallium dye (FluxOR) flux as surrogate measurement for potassium into the cells with a FDSS-7000 kinetic plate reader (Hamamatsu Corp., Hamamatsu City, Japan). The hERG ion channel is transduced into mammalian cells (U2OS) using a baculovirus (Bacmam) construct harboring the hERG K+ ion channel. So far we screened LOPAC1280 library (Sigma), the NTP collection of 1408 compounds, and the NCGC Pharmaceutical Collection (NPC), in which many well defined HERG blockers are present. The rank order potencies of many of these compounds are similar to that of other HERG assays (membrane potential, Rb+ flux, patch clamp, etc). This quick and homogeneous assay is also found to be sensitive, specific, and robust.
# Using the FluxORTM thallium flux assay, the activity of potassium channel using thallium dye (FluxOR) flux as surrogate measurement for potassium into the cells was measured in the U2OS cell line transduced with hERG K+ ion channel using a baculovirus (Bacmam) using Opti-MEM medium (Invitrogen) containing 2% fetal calf serum (FCS, HyCone) following loading buffer addition, compound treatment for around 10 minutes and finally adding stimulation buffer. The assay was performed in black clear Kalypsys 1536-well plates. In the screen, Astemizole was used as positive controls. Library compounds were measured for their ability to cause hERG channel blockage in the cell line, as reflected by a decrease in fluorescence intensity, in a concentration-dependent manner. […] AC50 values were determined from concentration-response data modeled with the standard Hill equation.
# qHTS protocol for hERG-U2OS cellular assay
# [Step] [Parameter] [Value] [Description]
# 1. Day 1: Replace medium in 70-80% confluent T225 flask with 2.5 mL of hERG-BacMam virus plus 12.5 mL of phosphate buffered saline (PBS) (corresponding roughly to a multiplicity of infection ratio of 100 virus particles/cell)
# 2. Incubation: 4 hrs @ room Temperature in Dark
# 3. Reagent; Remove virus; wash once with 25 ml DPBS
# 4. Reagent; 35 ml culture medium
# 5. Incubation; 37 °C overnight
# 6. Day2: Reagent; 3 uL; 2000 U2OS cells/well
# 7. Time; 4 hr; 37 °C incubation
# 8. Loading buffer; 1 uL; 0.7X;
# 9. Incubation: 1hr @ RT in Dark.
# 12. Time; 10min; 37 °C incubation
# 13. Read fluorescence Intensity on FDSS for 10 Sec with 1 sec interval
# 14. Reagent; 1 uL; stimulation buffer
# 15. Read fluorescence Intensity on FDSS for 2 min with 1 sec interval
# 16. Detection; Fluorescence Intensity; FDSS
# Potency is read from the fitted curve at half-maximal effect.
row,SMILES,Potency
1,Clc1cc(Cl)c(Cl)c(Cl)c1Cl,inactive
2,Nc1nc(Cl)nc2c1ncn2[C@@H]1O[C@H](COP(=O)(O)OP(=O)(O)OP(=O)(O)O)[C@H](O)[C@H]1O,inactive
3,CCCCN1CCC(COC(=O)c2cc(Cl)c(N)c3c2OCCO3)CC1,2.24 µM (active)
4,Cc1cc(N)c2ccccc2[n+]1CCCCCCCCCCCCCC[n+]1c(C)cc(N)c2ccccc21,7.08 µM (active)
5,COc1cc(/C=C/c2ccccc2)oc(=O)c1,inactive
6,O=C(/C=C/c1ccc(O)c(O)c1)O[C@@H](C(=O)O)[C@@H](OC(=O)/C=C/c1ccc(O)c(O)c1)C(=O)O,inactive
7,O=C(O)c1ccccc1,inactive
8,ClCCCl,inactive
9,CC1=C2[C@H](/C=C(\C)C(=O)O)CC[C@@H](C)[C@H]2CC1,inactive
10,Cc1c(C)c2c(c(C)c1O)CCC(C)(CN1CCN(c3cc(N4CCCC4)nc(N4CCCC4)n3)CC1)O2 (stereo not given),7.08 µM (active)
11,c1ccc2c(c1)[nH]c1ccccc12,inactive
12,CCC(O)OC(O)CC (stereo not given),inactive
13,CCO[Si](CCCN)(OCC)OCC,inactive
14,COc1ccc(/C=C/c2cc(OC)cc(=O)o2)cc1,inactive
15,O=C1CCc2ccccc2O1,inactive
16,Clc1cc(Cl)c(Cl)cc1Cl,inactive
17,Cc1ccc([N+](=O)[O-])cc1N,inactive
18,CC(C)=CCCC(C)CCO (stereo not given),inactive
19,CCCCCCCCCCCCCCC1CO1 (stereo not given),inactive
20,Cc1ccccc1C,inactive

row,SMILES,Potency
1,C=C(C)C1CC=C(C)C(O)C1 (stereo not given),inactive
2,Nc1ccc(Cl)cc1Cl,inactive
3,Nc1ccc(S(=O)(=O)O)cc1,inactive
4,C[C@]12C[C@H](O)C3[C@@H](CCC4=CC(=O)CC[C@@]43C)[C@@H]1CC[C@@H]2C(=O)CO (stereo not given in full),inactive
5,CCC(C)n1ncn(-c2ccc(N3CCN(c4ccc(OCC5COC(Cn6cncn6)(c6ccc(Cl)cc6Cl)O5)cc4)CC3)cc2)c1=O (stereo not given),inactive
6,O=C1c2ccccc2C(=O)C1c1ccc2ccccc2n1,inactive
7,CCCCCCCCO,inactive
8,CC12CCC(CC1=O)C2(C)C (stereo not given),inactive
9,O=C(O)CC(C(=O)O)C(CC(=O)O)C(=O)O (stereo not given),inactive
10,O=C(O)c1ccccc1C(c1ccc(O)cc1)c1ccc(O)cc1,inactive
11,C=CC(=O)OCCOCCOCCOCCOC(=O)C=C,inactive
12,Cc1ccc([N+](=O)[O-])c(C)c1,inactive
13,c1ccc2c(c1)c1cccc3ccc4cccc2c4c31,inactive
14,CCCCOCCO,inactive
15,CC1(C)CC(N=C=O)CC(C)(CN=C=O)C1 (stereo not given),inactive
16,CC1=CC(C)(C)Nc2ccccc21,inactive
17,NC1=NC(S)C2N=CN=C2N1 (stereo not given),inactive
18,c1ccc2scnc2c1,inactive
19,CCCCCCCCCCCCCC(=O)O,inactive
20,O=C(O)c1ccc(O)cc1O,inactive
